Pf Dd2 growth: blocks in vitro growth of P. falciparum Dd2; hit rate 4.3% among 120,000; P. falciparum Dd2 growth, SYBR Green, 72 h; Potency, µM (series often up to 28.9 µM), without a hit: at the top dose activity, negative = inhibition, actives largely listed as inhibitors; active = well fitted inhibition curve with a large enough effect;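 note: plate controls were DMSO vehicle for no effect and reference drug for full effect; nearly all actives have a fitted effect of over 65% in size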
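Readout: SYBR Green fluorescence, 485 nm excitation, 535 nm emission, after ~16 h lysis at 37C. Before that, Dd2-infected red cells (2.5% hematocrit) grew 72 h with compound, 29 uM top final concentration.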
An asterisk follows results filed as active; i = inactive; [ ] = dose if it differs, or a comment. Many of the other results were omitted from the sample, so hits are more common in it than they were. Potency is the fitted concentration of half-maximal effect.

SMILES	Pf Dd2 growth
Clc1cc(N2CCOCC2)n2nccc2n1	15%[44.1 µM]
NCc1ccccc1-c1cccc(Cl)c1	8.9µM*
CCc1ccc(-n2nc(C)c3c(C)cc(=O)n(CC(=O)N(CC)Cc4ccccc4)c32)cc1	8.9µM*
O=C(CCn1ccc(=O)[nH]c1=O)N1CCc2nc(-c3ccccc3)[nH]c2C1	i
O=C(Cc1c[nH]c2ncc(-c3ccccc3)cc12)Nc1ccc(N2CCOCC2)cc1	11%[44.1 µM]
O=C(Cn1nc2n(c1=O)CCCCC2)N1CCN(c2ccc(F)cc2)CC1	32%
CCCc1noc(-c2ccn3c(CNC(=O)c4ccccc4OCC)nnc3c2)n1	i
COc1ccc(NC(=O)NCCc2noc(C3CC3)n2)c(C)c1	5%
Cc1cc(C)cc(NC(=O)C2CCN(C(=O)c3cnn(-c4ccccc4)c3-n3cccc3)CC2)c1	10%
CC(C)(C)OC(=O)N1CCC(c2c(C(=O)N3CCN(C(=O)c4ccco4)CC3)cnn2-c2ccccc2)CC1	-9%
Cc1c(F)cccc1Nc1ncncc1-c1nc(-c2ccccc2)no1	-6%
COc1ccc(OCC(=O)N2CCN(C(=O)c3cccc(OC)c3OC)CC2)cc1	-1%
C#CCNC(=O)c1nc(-c2cccc(C(F)(F)F)c2)c2cnccn12	3.5µM*
O=C(NCc1ccc(Cl)cc1)C(=O)NCC(c1cccs1)S(=O)(=O)c1cccs1 (centres undefined)	-14%
O=C(NCc1ccc2c(c1)OCO2)C1CC(c2ccccc2)CN(C(=O)NCc2ccccc2)C1 (centres undefined)	i
COc1ccccc1/C=C(\C#N)C(=O)NCC1CCCO1 (centres undefined)	31%
Cc1nonc1C1CCCN1C(=O)c1cnc(COc2ccccc2)[nH]c1=O (centres undefined)	6%
COc1ccc(-c2nc(-c3ccccc3)nc3c2CN(C(=O)C2CC2)CC3)cc1	11µM*
CC(C)(C)C(=O)Nc1nc2c(s1)C[C@@H]1[C@](C)(CO)[C@H](O)CC[C@@]1(C)[C@@H]2CC(=O)O	-10%[44.1 µM]
CCNC(=O)N(C1CC1)C1CCOC2(CCN(C(=O)c3sc(C)nc3C)CC2)C1 (centres undefined)	-4%
O=C(Nc1cccc(C(F)(F)F)c1)c1cnn(-c2cccc(F)c2)c1C1CCNCC1	11µM*
N#CC1CCN(C(=O)c2nc(-c3cccnc3)c3cnccn23)CC1	-16%[44.1 µM]
Cc1ccccc1Cn1nnc2c(=O)[nH]c(C3CCCN(C(=O)c4ccc(C(C)(C)C)cc4)C3)nc21 (centres undefined)	8.9µM*
COc1ccccc1CNC(=O)c1cnn(-c2ccc(F)cc2F)c1C1CCN(C(=O)OC(C)(C)C)CC1	10µM*
O=C(NCc1nc(-c2ccccc2)no1)c1ccco1	2%
SMILES	Pf Dd2 growth
CCCN1CCN(C(=O)c2ccc3c(c2)n(CC)c(=O)c2ccnn23)CC1	i
O=C(Cc1ccccc1)N1CC(c2nnc(-c3ccncc3)o2)C2(CCOCC2)C1 (centres undefined)	i
COc1ccc(CNC(=O)c2nnn3cc(C)[nH]c(=O)c23)cc1	-28%
O=C1CC(c2ccccc2)N(C(=O)C2CC2)CCCN(C(=O)c2cccs2)CCN1 (centres undefined)	-18%
CCN1CCSc2ccc(C(=O)NCc3ccc(OC)cc3)cc21	-21%
Cc1nn2c(c1-c1ccccc1C(C)C)N(C(=O)C1CCOCC1)CCC2	i
COc1ccc(C)cc1NC(=O)c1ccc2c(c1)N(Cc1cccc(Cl)c1)C(=O)c1ccccc1S2=O (centres undefined)	7.9µM*
COc1ccc(NC(=O)c2sc3nc4c(cc3c2N)CCCCCC4)cc1OC	46%
COc1ccc([C@H]2C[C@@H](O)[C@@H](O)[C@@H]2NCc2ccccc2)cc1	-1%[44.1 µM]
CCc1ccc(S(=O)(=O)c2nnn3c2nc(N2CCC(C)CC2)c2cc(Cl)ccc23)cc1	i
O=C(Cn1cnc2onc(-c3ccc(Cl)cc3)c2c1=O)Nc1ccc(F)cc1	-22%
COCCN1CCCCCC(O)c2cc(C(=O)NCCCN3CCCc4ccccc43)ccc21 (centres undefined)	-20%
CCOC(=O)N1CCc2c(sc3c2C(=O)NC(c2cc(OC)c(O)c(OC)c2)N3)C1 (centres undefined)	-15%
COc1ccc(NC(=O)N[C@H]2[C@H](O)[C@@H](Sc3ccccc3)[C@@H]3OC[C@H]2O3)cc1	-17%[44.1 µM]
CN1CCCC2(CCN(C(=O)CN3CCOc4ccccc4C3)C2)C1=O (centres undefined)	-11%
Cn1cc(CCC(=O)NCc2ccc(Cl)cc2)c2ccccc21	29%
Cc1ccc(C(=O)N2CCc3nc(C4CC4)nc(-c4ccc(Cl)cc4)c3C2)cc1	-30%
COC(=O)[C@@H]1Cc2c([nH]c3ccccc23)[C@H]2C[C@H](NCc3cccs3)C[C@@H](c3ccccc3)N21	7.9µM*
COc1cc(CNc2ccc3[nH]c(=O)[nH]c3c2)cc(Cl)c1OCc1ccccc1F	-17%
CC1=C[C@@H](CNCCN(C)C)[C@H](C(C)C)C[C@H]1Cc1nnc(C)o1	i
CN1C(=O)C2(SCC(=O)N2c2cccc(C(F)(F)F)c2)c2ccccc21 (centres undefined)	-4%
O=C1NCCCCCCN(Cc2ccncc2)[C@@H]2CN(C(=O)C3CCCCC3)CC[C@@H]12	-27%
Cc1ccc(-n2nc3n(c2=O)CCN(C(=O)c2ccccc2)C3)cc1	-8%
O=C(C1CC1)N1CCCN(Cc2ccc3c(c2)OCO3)c2ccccc21	8.9µM*
NS(=O)(=O)c1ccc(NC(=O)CN2C(=O)COc3ccc(Cl)cc32)cc1	0.71µM*
SMILES	Pf Dd2 growth
COC(=O)c1cc2sc(C)cc2n1Cc1cccc(OC)c1	10µM*
CC1=C[C@@H](CNC(=O)C2CC2)[C@H](C(C)C)C[C@H]1Cc1nnc(-c2ccccc2F)o1	16µM*
CN(C)c1ccc(CN[C@H]2CO[C@H]3[C@@H]2OC[C@@H]3n2cc(CC3CCCCC3)nn2)cc1	-13%[44.1 µM]
COc1ccc(Cl)cc1-c1ccc2c(c1)C(=O)N1CCN(C(=O)c3ccccc3)C[C@@H]1C(=O)N2	i
CCOc1ccc(NC(=O)CSC2=Nc3ccccc3C3=NC(CCC(=O)NCc4ccco4)C(=O)N23)cc1 (centres undefined)	70%
CC(C)n1cc2cc(C(=O)NCc3cccnc3)sc2c1	i
Cn1cc(S(=O)(=O)c2ccccc2)c(=O)c2cc(F)c(N3CCCCCC3)cc21	8.9µM*
Cc1cccc(NC(=O)CSc2nnc(C)c(=O)[nH]2)c1	49%
CN(Cc1cccnc1)c1ccc(C(=O)NCCC2CCCCN2C)cn1 (centres undefined)	-14%
COc1ccc(CNC(=O)CCn2ccn3nc4c(c3c2=O)CCCC4)c(OC)c1	-25%
Cc1cc2nc3n(c(=O)c2n1CC(=O)N1CCN(c2ccccc2F)CC1)CCCCC3	i
CCN1C(=O)c2ccccc2Sc2ccc(NC(=O)Nc3ccccc3OC)cc21	25%

Assay outcomes from PubChem BioAssay.
